# 3T3 cytotox = Cytotoxic Profiling in NIH 3T3 Cell Line of Diverse Libraries Using Quantitative High-Throughput Screening; hit rate 4.3% among 94,000; NIH 3T3 viability, CellTiter-Glo ATP luminescence, 48-72 h; Potency, µM (series often up to 96.7 µM), most hits filed as inhibitors; AID 1345082, 2018; note: nearly all actives have a fitted effect of over 55% in size
#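 Mouse fibroblast NIH 3T3 cells, 400 per well, received compound via pintool and were incubated for 48 or 72 hr prior to CellTiter-Glo ATP luminescence measurement.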
# Luciferase inh = Firefly luciferase inhibition profiling of diverse chemical library using quantitative high-throughput screening; purified P. pyralis luciferase, luminescence, biochemical; Potency, µM (titrated, usually from 115 µM), usual class: inhibitors; hit rate 2.5% among 76,000; note: nearly all actives have a fitted effect of over 65% in size
#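 Inhibitors were tested against purified firefly luciferase in a biochemical, low-substrate format (both substrates at 10uM) and luminescence measured with a CCD imager.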
# HEK cytotox = Cytotoxic Profiling in HEK 293 Cell Line of Diverse Libraries Using Quantitative High-Throughput Screening. HEK 293 viability, ATP luminescence (CellTiter-Glo), 48-72 h. Potency, µM (doses to about 115 µM), hits mostly inhibitors. hit rate 6.6% among 94,000; note: nearly all actives have a fitted effect of over 60% in size
#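 HEK 293 cells seeded at 250 cells/well were exposed to compound for 48 or 72 hr at 37 degree Celsius. Viability taken as ATP content by CellTiter-Glo luminescence.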
# NPR1 antag = Natriuretic polypeptide receptor (hNpr1) antagonism - Primary qHTS | HEK293 hNpr1 GloSensor cGMP, ANP-stimulated luminescence | Potency, µM (titrated, usually from 46.3 µM), hits mostly inhibitors | hit rate 1.6% among 76,000 | AID 1347048, 2019; calls by dose curve; note: nearly all actives have a fitted effect of over 60% in size
# Target sequence (P16066 whole entry, looked up): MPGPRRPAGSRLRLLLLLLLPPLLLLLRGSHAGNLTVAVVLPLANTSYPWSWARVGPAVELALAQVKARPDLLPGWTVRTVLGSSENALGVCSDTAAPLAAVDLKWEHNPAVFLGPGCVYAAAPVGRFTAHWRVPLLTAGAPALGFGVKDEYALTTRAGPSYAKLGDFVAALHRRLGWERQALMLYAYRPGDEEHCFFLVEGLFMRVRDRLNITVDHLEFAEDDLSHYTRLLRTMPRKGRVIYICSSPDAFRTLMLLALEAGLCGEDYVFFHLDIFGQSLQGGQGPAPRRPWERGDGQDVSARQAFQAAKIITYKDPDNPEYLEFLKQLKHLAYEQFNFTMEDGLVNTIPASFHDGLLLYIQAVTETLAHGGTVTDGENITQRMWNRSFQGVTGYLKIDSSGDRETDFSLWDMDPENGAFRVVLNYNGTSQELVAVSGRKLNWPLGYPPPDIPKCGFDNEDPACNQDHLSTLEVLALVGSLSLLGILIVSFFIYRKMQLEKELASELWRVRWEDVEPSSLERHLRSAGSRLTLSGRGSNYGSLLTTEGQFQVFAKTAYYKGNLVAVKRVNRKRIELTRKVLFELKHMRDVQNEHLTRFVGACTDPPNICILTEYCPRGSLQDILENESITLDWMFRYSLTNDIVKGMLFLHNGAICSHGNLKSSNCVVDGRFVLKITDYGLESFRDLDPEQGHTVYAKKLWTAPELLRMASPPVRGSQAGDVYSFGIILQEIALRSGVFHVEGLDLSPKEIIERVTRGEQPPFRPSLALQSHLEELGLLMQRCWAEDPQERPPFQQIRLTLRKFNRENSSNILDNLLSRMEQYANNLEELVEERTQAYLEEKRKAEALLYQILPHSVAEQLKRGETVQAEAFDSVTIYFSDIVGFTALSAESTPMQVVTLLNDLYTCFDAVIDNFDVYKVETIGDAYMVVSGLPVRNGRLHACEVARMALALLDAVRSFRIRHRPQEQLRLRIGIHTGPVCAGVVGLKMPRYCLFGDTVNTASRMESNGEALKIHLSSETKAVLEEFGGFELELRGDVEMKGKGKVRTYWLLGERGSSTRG
#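 Compound pre-incubated 30 min at room temperature on GloSensor-loaded HEK293 cells stably carrying hNpr1 and the pGS-40F cGMP biosensor. Stimulation uses hNppA at 0.1 nM final; luminescence is taken at baseline and 20 min post-agonist.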
# GPT2 inh = Primary qHTS assay for inhibitors of Glutamate pyruvate transaminase 2 (GPT2). Alanine aminotransferase 2 (Homo sapiens), Q8TD30. Recombinant GPT2, coupled pyruvate oxidase/HRP Amplex Red fluorescence. Potency, µM (titrated, usually from 57.7 µM), hits mostly inhibitors. hit rate 0.25% among 100,000; note: nearly all actives have a fitted effect of over 60% in size
#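 Fluorescence read-out: pyruvate from GPT2 turnover coupled to pyruvate oxidase, HRP and Amplex Red (0.2mM ThPP, 0.2U/mL PO and HRP, 50uM Amplex final). Substrates 250uM a-KG, 2mM L-alanine; enzyme 10ng/uL; 30 min RT.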
# A number is an active result; 0 = inactive; ? = inconclusive; - = not tested or not shown; [ ] = another dose, or the depositor's remark. Shown are actives, neighbours in structure and some others; about 10% of the full set was active somewhere. Unless noted, calls come from the whole dose curve; as a rule, active = well fitted curve in the direction sought with a large enough effect; inconclusive = small, poorly fitted or top-dose-only effect, or another doubt; inactive = no such curve, though single readings can be large; an effect the other way counts as inactive or inconclusive.
SMILES,3T3 cytotox,Luciferase inh,HEK cytotox,NPR1 antag,GPT2 inh
COc1ccc2c(c1)OC[C@@H]1CN(CC(C)(C)O)C(=O)CCN(C(=O)c3ccc(F)cc3)[C@H]21,?,-,0,-,-
O=C(NC1CCCC1)c1ccc2nnc(-c3cccc(OC(F)(F)F)c3)n2c1,?,-,?,-,0
COc1ccc(C(=O)N2CCOCC3(CN(Cc4cc(F)cc(F)c4)C3)C2)c(OC)n1,0,0,0,0,0
COc1ccc(-c2cc(C[C@H]3CNCC[C@H]3CC(=O)NCc3cccnc3)no2)cc1,0,0,0,0,0
O=C(c1cccc(Cl)c1)N1CCC2(CC1)Cc1ccccc1NC2=O,?,0,?,0,0
COc1cccc(CN2Cc3cc(NC(=O)c4cccc(OC)c4)ccc3OCC2=O)c1,?,?,25µM,0,0
CCCCc1cc(C[C@@H]2C[C@H](NC(=O)c3cccc(F)c3)C2(C)C)no1,63µM,0,63µM,?,0
COCCNC(=O)CCCN1C(=O)COc2ccc(C(=O)COc3ccc(F)c(Cl)c3)cc21,?,0,?,0,0
COc1ccc(-c2ccc(C(=O)N3CCCC3)c(Cl)c2)nn1,32µM,-,?,-,-
O=C(C[C@@H]1CCNC[C@@H]1Cc1cc(-c2ccccc2)on1)NCc1cccs1,?,0,89.1µM,0,?
COc1cccc(CNC(=O)C2CCCN(c3nccc(Nc4ccccc4OC)n3)C2)c1 (stereo not drawn),31.6µM,-,?,-,0
CC(=O)c1c(C)nn(CC(=O)NCc2c(C)ncc3c2CCNC3)c1C,0,0,0,0,0
O[C@@H]1CO[C@H]2[C@@H]1OC[C@@H]2n1cc(-c2ccccc2)nn1,0,0,?,0,0
COc1ccc(C2=NOC3(CCN(Cc4ccc(F)cc4)C3)C2)cc1 (stereo not drawn),?,0,79.4µM,?,0
CCN1CC(CN(C)Cc2cn(-c3ccccc3C)nc2-c2ccc(OC)c(F)c2)CC1=O (stereo not drawn),?,0,22µM,0,0
CC(=O)Nc1ccc(CN[C@@H]2CO[C@H](CNC(=O)NC(C)C)[C@H]2O)cc1,0,0,0,0,?
CCC(C)NC(=O)C(NC(=O)c1ccc(C)cc1)C1CCN(C(=O)c2cccc(F)c2)CC1 (stereo not drawn),0,0,0,0,0
C#CCNC(=O)C1CCCN(Cc2cccc(-c3ccccc3OC)c2)C1 (stereo not drawn),?,-,?,-,0
CC(C)(C)NC(=O)C[C@@H]1CCNC[C@@H]1Cc1cc(-c2ccc(C(C)(C)C)cc2)on1,22.4µM,0,12.6µM,0,0
COc1cccc(N2C(=O)OCC23CCN(Cc2c[nH]c4ccccc24)C3)c1 (stereo not drawn),0,0,?,0,0
O=C(Nc1ccc(Cl)cc1)N1Cc2[nH]cnc2C[C@H]1c1nc(-c2ccc(F)c(Cl)c2)no1,25µM,7.9µM,?,?,0
N#Cc1cccc(-c2c(C(=O)N3CCOCC3)nc3sccn23)c1,0,-,0,-,0
Cc1cccc(-c2noc([C@@H]3Cc4nc[nH]c4CN3C(=O)NC3CCCCC3)n2)c1,71µM,40µM,?,0,0
O=[N+]([O-])c1cccc(-c2noc([C@@H]3C[C@@H](O)CN3CC3CCCCC3)n2)c1,?,0,63.1µM,0,0
COc1ccc(CN2CC(COc3ccccc3)Oc3ncccc3[S+]2(=O)[O-])cc1 (stereo not drawn),?,-,22µM,-,0
SMILES,3T3 cytotox,Luciferase inh,HEK cytotox,NPR1 antag,GPT2 inh
O=C1CCN(C(=O)[C@@H]2CCCN2S(=O)(=O)c2ccccc2)CCCCCCN1,?,0,0,0,0
O=C(Nc1nccs1)[C@@H]1C[C@@H](c2cccc(C(F)(F)F)c2)N(CC2CCOCC2)C1,79µM,0,?,0,0
Cc1cccc(-c2nocc2CCC(=O)NC2CCN(Cc3ccccc3)CC2)c1,?,32µM,?,0,0
O=C(c1cccc2cnccc12)N1CCCC2(C=Cc3ccccc3O2)CC1 (stereo not drawn),?,0,45µM,0,0[11.5 µM]
COc1ccc(-c2cc(C[C@H]3CNCC[C@H]3CC(=O)NCc3ccc(F)cc3)no2)cc1,?,0,?,0,0
COc1ccc2nc([C@H]3CCN(Cc4ccccc4F)C3)[nH]c2c1,?,0,?,0,0
COc1ccc(-c2ccc(C(=O)N3CCCC3)cc2)nn1,18µM,-,25µM,-,-
COCCN1CCCCCC(O)c2cc(C(=O)NCc3cc(OC)ccc3OC)ccc21 (stereo not drawn),?,0,?,0,0
O=C(Nc1ccncn1)[C@@H]1C[C@@H](c2ccc(F)cc2)N(CCOc2ccccc2)C1,?,0,?,?,0
CCOc1ccc(NC(C)=O)cc1,-,-,-,-,0
CN(C)[S+](=O)([O-])c1ccc2c(c1)OCCN(Cc1ccccc1Cl)C2,56.2µM,0,?,0,0
CC(C)c1nc2c(c(-c3ccc(O)cc3)n1)CCN(Cc1ccc(C(F)(F)F)cc1)CC2,39.8µM,0,35.5µM,0,0
O=C(Cc1ccccc1)N1CCC2(Cc3ccccc3NC2=O)C1 (stereo not drawn),0,0,100µM,0,0
COc1ccc(CNC(=O)C[C@@H]2CCNC[C@@H]2Cc2cc(-c3ccc(C(C)(C)C)cc3)on2)cc1,25.1µM,0,?,0,0
Cc1cc(C(=O)NCC2Cn3cccc3CN2Cc2ccccc2)n[nH]1 (stereo not drawn),0,?,?,0,0
Cc1ccc(C2Cn3cnc(C(=O)N4CCC(C(=O)NCCC5=CCCCC5)CC4)c3CO2)cc1 (stereo not drawn),0,28µM,0,0,0
Cc1ccc([S+](=O)([O-])NC2CCN(Cc3ccc(-c4ccsc4)cc3)C2)cc1 (stereo not drawn),?,-,45µM,-,0
CCn1cc(CN2CCCC(c3nc(C(C)C)no3)CCNC(=O)CC2)cn1 (stereo not drawn),0,0,0,0,0
COc1ccc(CNC(=O)C[C@@H]2C[C@@H](C(C)C)[C@H](CNC(C)=O)C=C2C)cc1,100µM,0,?,0,0
CNC(=O)c1cc(C2CC2)nc2onc(C3CCN(C(=O)c4cccc(Cl)c4)CC3)c12,?,-,0,-,-
COc1ccc(CN[C@@H]2C=C[C@@H](c3c(C)nn(-c4ccc(OC)cc4)c3C)C2)cc1,32µM,?,50µM,0,0
COCC1CN(C)CC12CCN(C(=O)c1nccc3ccccc13)CC2 (stereo not drawn),0,0,?,0,0
O=C(C[C@@H]1CCNC[C@@H]1Cc1cc(COc2ccccc2)on1)Nc1ccccc1,32µM,0,40µM,0,0
O=C(C[C@@H]1CCNC[C@@H]1Cc1cc(CSc2ccccc2)on1)NCc1ccc(F)cc1,?,0,?,0,?
CC(C)NC(=O)NC1CCCN(Cc2ccc(-c3cncnc3)cc2)C1 (stereo not drawn),0,-,0,-,0
COCCN1CCOc2nc(-c3cccc(OC(F)(F)F)c3)ncc2C1=O,?,15.8µM,?,0,0

# Compound activity (PubChem)
